Test results reported in PubChem BioAssay (EPA / NIEHS).
Results filed as inconclusive are left out. Activity calls are given as the source filed them. The calls were made as follows: active = hit-call score of the fitted dose curve at least 0.9, where 1 is the maximum; inconclusive = response in the unintended direction; inactive = score below 0.9.

Assays:
[1] = Tanguay_ZF_120hpf_ActivityScore_legacy: (Legacy) Oregon State University Tanguay Lab 120 Hour Post-fertilization zebrafish Assay Score for Activity (AID 2283742);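 as to AC50: dechorionated Tropical 5D wild-type zebrafish embryos held singly per well; static exposure from 6 hpf until 120 hpf at 28 °C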
How it was run: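 In this whole-embryo screen, dechorionated zebrafish were exposed from 6 hpf until 120 hpf at 28C under a 0.64% DMSO vehicle. Developmental malformations and death were recorded by brightfield microscopy as binary endpoints.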

[2] = target: Luciferin 4-monooxygenase (Photinus pyralis) (UniProt P08659); test: CCTE_Simmons_QuantiLum_inhib_2: CCTE's Firefly Luciferase Inhibition Assay, Simmons Lab (AID 2283767)
Chain of Luciferin 4-monooxygenase (Photinus pyralis) (P08659 whole entry, looked up): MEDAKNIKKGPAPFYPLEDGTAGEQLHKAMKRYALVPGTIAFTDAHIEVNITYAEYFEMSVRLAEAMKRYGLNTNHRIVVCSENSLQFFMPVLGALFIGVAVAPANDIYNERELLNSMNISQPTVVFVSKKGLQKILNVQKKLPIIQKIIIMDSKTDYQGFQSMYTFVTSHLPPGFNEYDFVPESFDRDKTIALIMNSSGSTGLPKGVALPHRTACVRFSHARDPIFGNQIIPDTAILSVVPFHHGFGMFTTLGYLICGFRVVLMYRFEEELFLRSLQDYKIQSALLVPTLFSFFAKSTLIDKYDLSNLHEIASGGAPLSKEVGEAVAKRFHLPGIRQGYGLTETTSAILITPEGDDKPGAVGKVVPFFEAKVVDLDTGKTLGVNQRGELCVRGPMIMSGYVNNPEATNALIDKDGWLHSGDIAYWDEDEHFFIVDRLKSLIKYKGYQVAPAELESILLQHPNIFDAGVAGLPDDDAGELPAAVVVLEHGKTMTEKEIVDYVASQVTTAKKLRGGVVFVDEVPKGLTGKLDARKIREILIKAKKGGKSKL
How it was run: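 First, 5 ng purified luciferase in phosphate buffer with BSA is dispensed per well. Next, test chemicals (5 nM to 87.5 uM final, 0.5% DMSO) are added and incubated 30 min at 37C in darkness. Finally, luciferin reagent is injected and luminescence read kinetically.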

[3] = ACEA_AR_agonist_AUC_viability: ACEA Biosciences xCELLigence Real-Time Cell Analysis on Androgen Receptor Agonism for Viability (AID 2283775);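 as to AC50: viability read 80 hours after compound addition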
How it was run: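 22Rv1 cells; impedance growth kinetics; 8-pt 1:4 dilutions from 100 uM top final, ≤0.5% DMSO; n = 2; 80 h read; AUC viability, loss-of-signal vs DMSO.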

[4] = ACEA_AR_antagonist_AUC_viability: ACEA Biosciences xCELLigence Real-Time Cell Analysis on Androgen Receptor Antagonism for Viability (AID 2283776);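 also: 22Rv1 human prostate cancer cells growing on impedance electrode plates; area under impedance growth curve at 80 h after dosing as viability; hits lower the growth signal relative to DMSO meaning cytotoxicity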
How it was run: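 Real-time electrical impedance tracks 22Rv1 proliferation after continuous compound exposure (top 100 uM final, 1:4 steps, 8 concentrations). The 80 h area-under-curve serves as the cytotoxicity readout relative to DMSO.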

[5] = test system: zebrafish Androgen Receptor (AR), gene 100005148; test: ATG_zfAR_XSP1: Attagene TRANS-FACTORIAL Multi-Species (XSP1) HepG2 Assay for zebrafish Androgen Receptor (AR) (AID 2283771)
How it was run: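 Gain-of-signal versus DMSO was measured as reporter transcripts quantified by RT-PCR, fluorescent labelling and capillary electrophoresis after 24 h chemical exposure. The cells were HepG2 expressing a chimeric zebrafish AR-GAL4, co-stimulated with 3 nM 6-alpha-fluorotestosterone.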

[6] = target: zebrafish Estrogen Receptor (ESR1), esr1 (gene 259252) (UniProt P57717); test: ATG_zfER1_XSP1: Attagene TRANS-FACTORIAL Multi-Species (XSP1) HepG2 Assay for zebrafish Estrogen Receptor (ESR1) (AID 2283772)
Chain of zebrafish Estrogen Receptor (ESR1), esr1 (gene 259252) (P57717 whole entry, looked up, the tested form may be a part): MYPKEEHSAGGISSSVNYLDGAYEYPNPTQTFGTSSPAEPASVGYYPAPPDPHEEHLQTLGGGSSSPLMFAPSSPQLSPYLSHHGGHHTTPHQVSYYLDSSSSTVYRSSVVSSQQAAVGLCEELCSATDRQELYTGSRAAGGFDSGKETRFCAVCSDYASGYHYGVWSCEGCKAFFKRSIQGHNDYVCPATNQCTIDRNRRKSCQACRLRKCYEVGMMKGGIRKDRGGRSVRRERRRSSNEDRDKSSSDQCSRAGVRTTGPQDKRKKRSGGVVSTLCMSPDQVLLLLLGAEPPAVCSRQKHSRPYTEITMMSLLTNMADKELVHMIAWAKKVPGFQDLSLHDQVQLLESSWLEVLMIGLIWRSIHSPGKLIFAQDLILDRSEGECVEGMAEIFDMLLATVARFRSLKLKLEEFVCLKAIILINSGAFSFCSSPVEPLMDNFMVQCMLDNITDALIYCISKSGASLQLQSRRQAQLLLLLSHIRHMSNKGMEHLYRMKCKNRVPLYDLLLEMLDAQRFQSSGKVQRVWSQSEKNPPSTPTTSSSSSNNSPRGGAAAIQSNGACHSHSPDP
How it was run: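 Reporter mRNA induction, gauged via RT-PCR/capillary electrophoresis fluorescence relative to DMSO controls, in HepG2 cells transiently carrying GAL4-UAS reporter units; 24 h dosing.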

[7] = test system: zebrafish Estrogen Receptor (ESR2B), gene 317733; test: ATG_zfER2b_XSP1: Attagene TRANS-FACTORIAL Multi-Species (XSP1) HepG2 Assay for zebrafish Estrogen Receptor (ESR2B) (AID 2283773)
How it was run: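 Human hepatoma HepG2, transiently transfected with multi-reporter units; exogenous zebrafish ESR2B-Gal4 activity measured. Exposure 24 h alongside 3 nM 6-alpha-fluorotestosterone to partly stimulate AR.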

[8] = test system: frog Estrogen Receptor (ESR2), gene 100174814; test: ATG_frER2_XSP1: Attagene TRANS-FACTORIAL Multi-Species (XSP1) HepG2 Assay for frog Estrogen Receptor (ESR2) (AID 2283774)
How it was run: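 Multiplexed TRANS-format reporter assay in human hepatoma HepG2: chimeric nuclear receptor-Gal4 activity reported as mRNA induction at 24 h, detected by fluorescent RT-PCR products on capillary electrophoresis and fitted upward from DMSO baseline.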

[9] = test system: frog Estrogen Receptor (ESR1), gene 398734; test: ATG_frER1_XSP1: Attagene TRANS-FACTORIAL Multi-Species (XSP1) HepG2 Assay for frog Estrogen Receptor (ESR1) (AID 2283777)
How it was run: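 After transient transfection and 24 h compound treatment, total RNA from HepG2 cells was reverse-transcribed, amplified, FAM-labeled and resolved by capillary electrophoresis. Signal increases were fitted against DMSO controls.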

[10] = test system: zebrafish Estrogen Receptor (ESR2A), gene 317734; test: ATG_zfER2a_XSP1: Attagene TRANS-FACTORIAL Multi-Species (XSP1) HepG2 Assay for zebrafish Estrogen Receptor (ESR2A) (AID 2283778)
How it was run: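 Gain-of-signal reporter transcription readout from GAL4-UAS units in transiently transfected HepG2 cells, 24 h exposure, 3 nM 6-alpha-fluorotestosterone co-present. Detection by RT-PCR with capillary electrophoresis fluorescence.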

[11] = target: chicken Estrogen Receptor (ESR1), ESR1 (gene 396099) (UniProt P06212); test: ATG_chERa_XSP1: Attagene TRANS-FACTORIAL Multi-Species (XSP1) HepG2 Assay for chicken Estrogen Receptor (ESR1) (AID 2283779)
Chain of chicken Estrogen Receptor (ESR1), ESR1 (gene 396099) (P06212 whole entry, looked up, the tested form may be a part): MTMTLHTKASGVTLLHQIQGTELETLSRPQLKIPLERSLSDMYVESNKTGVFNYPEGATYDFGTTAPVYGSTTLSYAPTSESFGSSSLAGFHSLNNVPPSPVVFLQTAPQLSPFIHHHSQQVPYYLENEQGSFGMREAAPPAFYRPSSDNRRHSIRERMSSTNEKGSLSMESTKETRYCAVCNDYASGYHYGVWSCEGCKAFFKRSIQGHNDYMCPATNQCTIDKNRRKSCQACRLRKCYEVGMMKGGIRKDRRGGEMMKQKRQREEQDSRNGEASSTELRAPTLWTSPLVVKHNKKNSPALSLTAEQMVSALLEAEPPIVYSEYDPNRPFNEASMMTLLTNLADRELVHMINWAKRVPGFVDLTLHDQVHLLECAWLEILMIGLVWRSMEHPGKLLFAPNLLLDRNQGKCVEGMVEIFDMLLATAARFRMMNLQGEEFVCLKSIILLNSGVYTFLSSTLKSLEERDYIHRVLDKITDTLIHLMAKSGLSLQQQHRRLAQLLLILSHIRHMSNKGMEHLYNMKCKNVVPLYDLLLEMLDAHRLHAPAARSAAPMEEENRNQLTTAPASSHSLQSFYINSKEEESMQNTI
How it was run: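 Gain-of-signal reporter transcription, relative to DMSO, was scored in transiently transfected HepG2 cells after a 24 h dose. Fluorescence intensity of amplified, digested reporter cDNA fragments served as the endpoint.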

[12] = target: Estrogen receptor (Homo sapiens) (UniProt P03372); test: ATG_hERa_XSP1: Attagene TRANS-FACTORIAL Multi-Species (XSP1) HepG2 Assay for human Estrogen Receptor (ESR1) (AID 2283780)
Chain of Estrogen receptor (Homo sapiens) (P03372 whole entry, looked up, the tested form may be a part): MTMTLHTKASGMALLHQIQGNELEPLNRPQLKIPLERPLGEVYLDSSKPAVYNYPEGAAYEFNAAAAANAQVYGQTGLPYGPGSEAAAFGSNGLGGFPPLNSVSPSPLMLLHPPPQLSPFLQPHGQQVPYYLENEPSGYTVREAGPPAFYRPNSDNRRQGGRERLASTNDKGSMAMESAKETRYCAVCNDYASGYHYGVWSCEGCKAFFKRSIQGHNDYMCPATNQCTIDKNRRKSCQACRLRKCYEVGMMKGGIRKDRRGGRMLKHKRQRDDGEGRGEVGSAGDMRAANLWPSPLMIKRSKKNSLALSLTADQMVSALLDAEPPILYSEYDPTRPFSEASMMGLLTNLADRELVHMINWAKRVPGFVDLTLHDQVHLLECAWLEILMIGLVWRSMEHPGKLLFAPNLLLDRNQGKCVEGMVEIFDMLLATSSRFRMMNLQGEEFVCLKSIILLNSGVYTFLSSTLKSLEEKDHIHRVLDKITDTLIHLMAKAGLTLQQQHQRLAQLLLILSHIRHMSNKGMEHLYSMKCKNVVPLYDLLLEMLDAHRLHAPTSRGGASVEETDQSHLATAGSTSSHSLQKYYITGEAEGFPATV
How it was run: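 Reporter transcripts from multiplexed GAL4-UAS units driven by NR-Gal4 chimeras in transiently transfected HepG2 were measured by RT-PCR with capillary electrophoresis 24 h post-dose, with 3 nM 6-alpha-fluorotestosterone present; gain-of-signal relative to DMSO.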

[13] = test system: turtle Estrogen Receptor (ESR1), gene 101933533; test: ATG_trERa_XSP1: Attagene TRANS-FACTORIAL Multi-Species (XSP1) HepG2 Assay for turtle Estrogen Receptor (ESR1) (AID 2283781)
How it was run: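 Cell-based chimeric NR-Gal4 transactivation; HepG2; 24 h dosing; mRNA reporter detected by RT-PCR and capillary electrophoresis fluorescence.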

Measured: AC50

CCCCCCCCCc1ccc(O)cc1
inactive: [1] | [2]
active: [3] 22.9 µM | [4] 19.1 µM

CC#Cc1cc(C)nc(Nc2ccccc2)n1
inactive: [1]

ClC(Cl)=C(c1ccc(Cl)cc1)c1ccc(Cl)cc1
inactive: [1] | [5] | [6] | [9] | [11]
active: [7] 5.92 µM | [8] 3.83 µM | [3] 29.6 µM | [4] 21.4 µM | [10] 10 µM | [12] 4.53 µM | [13] 5.5 µM

CCCCCCCCCC[N+](C)(C)CCCCCCCCCC
active: [1] 39.7 µM | [3] 3.81 µM | [4] 6.84 µM
inactive: [2]

COS(=O)(=O)OC
inactive: [1] | [2] | [3] | [4]

O=C(O)C(F)(F)C(F)(F)C(F)(F)C(F)(F)C(F)(F)C(F)(F)C(F)(F)C(F)(F)C(F)(F)F
inactive: [1] | [2]
active: [3] 71.7 µM | [4] 67.3 µM

Clc1ccc(C(c2ccccc2Cl)C(Cl)(Cl)Cl)cc1 (stereo not drawn)
active: [6] 2.48 µM | [7] 0.752 µM | [8] 0.674 µM | [3] 8.75 µM | [4] 12.8 µM | [9] 0.389 µM | [10] 0.679 µM | [11] 0.291 µM | [13] 0.713 µM
inactive: [1] | [5]

CCOP(=S)(OCC)SCSC(C)(C)C
active: [3] 82.5 µM | [4] 59.6 µM
inactive: [1]

Cc1cccc([N+](=O)[O-])c1
inactive: [1] | [3] | [4]

CCC(=O)O[C@H]1CC[C@H]2[C@@H]3CCC4=CC(=O)CC[C@]4(C)[C@H]3CC[C@]12C
inactive: [1] | [2]
